# Records with an inconclusive call do not appear. A call without a number means that no potency is given here. A number with no mark means an inactive call. Active and inactive are the calls of the source. Unless noted, the call rests on the fitted dose curve; in most records, active means well fitted curve in the direction sought with a large enough effect; inconclusive means small, poorly fitted or top-dose-only effect, or another doubt; inactive means no such curve, though single readings can be large; an effect the other way counts as inactive or inconclusive.
# Assays:
# [1] = Primary qHTS for small molecule stabilizers of the endoplasmic reticulum resident proteome: Secreted ER Calcium Modulated Protein (SERCaMP) assay (AID 1508630)
# In short: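 The SH-SY5Y reporter protocol was run at 3 concentrations up to 38.3 uM (primary) or 11 concentrations (follow-up): 16 h compound, 100 nM thapsigargin for 4 h, then extracellular luciferase luminescence.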
# [2] = molecular target: Cytochrome P450 2D6 (Homo sapiens) (UniProt P10635); assay: Cytochrome P450 family 2 subfamily D member 6 (CYP2D6) small molecule antagonists: luciferase biochemical (cell-free) qHTS assay (AID 1645840; active means well fitted curve in the direction sought with a large enough effect in the repeat runs; an effect the other way counts as inactive or inconclusive; further: nearly all actives have a fitted effect of over 55% in size; further: potency means the concentration at half of the fitted maximal effect; on activity change, negative = inhibition: series mostly up to about 57 µM)
# In short: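 P450-Glo CYP2D6 system: proluciferin substrate converted by enzyme to luciferin, read by luminescence proportional to activity. Enzyme-substrate mix with compound 10 min at room temperature, then NADPH regeneration 1 h before detection reagent.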
# [3] = molecular target: Cytochrome P450 2C9 (Homo sapiens) (UniProt P11712); assay: Cytochrome P450 family 2 subfamily C member 9 (CYP2C9) small molecule antagonists: luciferase biochemical (cell-free) qHTS assay (AID 1645842; active means well fitted curve in the direction sought with a large enough effect in the repeat runs; an effect the other way counts as inactive or inconclusive; further: nearly all actives have a fitted effect of over 55% in size; further: potency means the concentration at half of the fitted maximal effect; on activity change, negative = inhibition: series mostly up to about 57 µM)
# In short: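 P450-Glo CYP2C9 system: proluciferin substrate with enzyme in mix containing 0.4% BSA, 10 min at room temperature, then NADPH regeneration solution added and incubated 1 h at 37C. Detection reagent stopped reaction; luminescence read after 20 min as RLU.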
# [4] = A High-Content qHTS Against Drug Library for the Identification of Small Molecules that Inhibit DYT1 Early Onset Primary Dystonia-Associated Cell Pathology (AID 1645839; calls by dose curve; further: potency means the concentration at half of the fitted maximal effect; on % pathology change, negative = correction: series mostly up to about 46 µM)
# In short: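 Induced EGFP-delE TorsinA cells are imaged after 48 h of compound treatment. Punctate fusion-protein distribution gives the %pathology value, while nuclei counts flag toxicity. Wild-type EGFP-hTOR1A cells define the normal pattern.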
# [5] = molecular target: N-terminal Xaa-Pro-Lys N-methyltransferase 1 (Homo sapiens) (UniProt Q9BV86); assay: Confirmatory qHTS for Inhibitors of N-terminal methyltransferase 1 (NTMT1): MTaseGlo Assay (AID 1645874); settings: NTMT1 enzyme, MTase-Glo SAH luminescence; further: potency means the concentration at half of the fitted maximal effect; nearly all actives have a fitted effect of over 65% in size
# In short: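 Room-temperature NTMT1 reaction, 30 min, with 100 uM SAM and 1 uM SPKRIA substrate; enzyme 125 nM. Read-out: MTase-Glo luminescence, normalized to no-enzyme and DMSO controls.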
# Papain (Carica papaya) = Papain (Carica papaya) (UniProt P00784); assay: Primary qHTS assay for inhibitors of the protease papain (AID 1645873);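 further: papain turnover of Z-FR-AMC read as the AMC fluorescence gain over 10 min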; further: potency means the concentration at half of the fitted maximal effect; on activity change, negative = inhibition: series mostly up to about 50 µM
# Sequence of Papain (Carica papaya) (P00784 whole entry, looked up): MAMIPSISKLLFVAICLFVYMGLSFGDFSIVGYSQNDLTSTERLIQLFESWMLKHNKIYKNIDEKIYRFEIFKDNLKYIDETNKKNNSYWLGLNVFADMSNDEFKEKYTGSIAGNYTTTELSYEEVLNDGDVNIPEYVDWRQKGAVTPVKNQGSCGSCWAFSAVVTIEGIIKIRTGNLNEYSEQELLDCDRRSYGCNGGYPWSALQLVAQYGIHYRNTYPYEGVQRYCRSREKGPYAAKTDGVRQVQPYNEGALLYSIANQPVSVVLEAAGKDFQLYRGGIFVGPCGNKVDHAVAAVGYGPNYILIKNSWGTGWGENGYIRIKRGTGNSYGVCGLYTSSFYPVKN
# Sequence of Cytochrome P450 2D6 (Homo sapiens) (P10635 whole entry, looked up): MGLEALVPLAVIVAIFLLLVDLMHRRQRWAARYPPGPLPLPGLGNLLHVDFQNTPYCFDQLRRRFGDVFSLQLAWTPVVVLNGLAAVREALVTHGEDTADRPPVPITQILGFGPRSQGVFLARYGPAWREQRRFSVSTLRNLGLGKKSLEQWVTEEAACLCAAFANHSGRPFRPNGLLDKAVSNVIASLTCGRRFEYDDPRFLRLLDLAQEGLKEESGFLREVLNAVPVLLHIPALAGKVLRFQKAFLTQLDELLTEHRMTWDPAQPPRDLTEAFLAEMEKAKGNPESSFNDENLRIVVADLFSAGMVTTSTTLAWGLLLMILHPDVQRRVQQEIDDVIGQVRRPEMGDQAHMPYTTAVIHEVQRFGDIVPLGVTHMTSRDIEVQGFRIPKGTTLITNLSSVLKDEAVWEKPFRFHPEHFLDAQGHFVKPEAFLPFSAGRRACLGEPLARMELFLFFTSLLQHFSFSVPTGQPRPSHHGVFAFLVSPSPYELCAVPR
# Sequence of Cytochrome P450 2C9 (Homo sapiens) (P11712 whole entry, looked up): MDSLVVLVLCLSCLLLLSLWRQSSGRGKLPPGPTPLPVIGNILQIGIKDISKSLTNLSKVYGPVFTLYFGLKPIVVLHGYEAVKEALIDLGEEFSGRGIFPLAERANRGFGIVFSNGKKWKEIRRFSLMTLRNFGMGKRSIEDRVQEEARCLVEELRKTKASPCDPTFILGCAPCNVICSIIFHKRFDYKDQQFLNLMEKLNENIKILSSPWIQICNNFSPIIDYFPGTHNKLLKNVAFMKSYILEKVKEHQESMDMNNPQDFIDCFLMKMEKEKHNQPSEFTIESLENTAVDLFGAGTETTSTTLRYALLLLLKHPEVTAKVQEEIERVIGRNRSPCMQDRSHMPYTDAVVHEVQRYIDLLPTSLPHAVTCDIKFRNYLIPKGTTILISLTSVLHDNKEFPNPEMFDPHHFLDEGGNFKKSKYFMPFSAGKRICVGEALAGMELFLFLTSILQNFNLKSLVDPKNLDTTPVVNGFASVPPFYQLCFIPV
# Sequence of N-terminal Xaa-Pro-Lys N-methyltransferase 1 (Homo sapiens) (Q9BV86 whole entry, looked up): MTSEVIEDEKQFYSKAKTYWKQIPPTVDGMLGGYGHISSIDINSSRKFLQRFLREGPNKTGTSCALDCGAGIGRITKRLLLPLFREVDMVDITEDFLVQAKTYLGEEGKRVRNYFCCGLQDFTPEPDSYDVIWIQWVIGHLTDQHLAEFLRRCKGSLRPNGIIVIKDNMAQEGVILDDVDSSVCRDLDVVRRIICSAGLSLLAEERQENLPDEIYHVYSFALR
structure (smiles),measurement,setting,value
Cc1c(Cl)cccc1Nc1ccccc1C(=O)O,Potency,[1],inactive
same,Potency,[2],inactive
COc1cc2[nH]c(=O)[nH]c(=O)c2cc1OC,Potency,[1],inactive
same,Potency,[2],inactive
same,Potency,[3],inactive
O=C1Nc2ccc(Cl)cc2[C@@](C#CC2CC2)(C(F)(F)F)O1,Potency,[1],inactive
same,Potency,[2],27.5 µM (active)
same,Potency,[3],17.4 µM (active)
COc1ccc2[nH]c(S(=O)Cc3ncc(C)c(OC)c3C)nc2n1 (stereo not drawn),Potency,[1],inactive
same,Potency,[4],inactive
same,Potency,[2],inactive
same,Potency,[3],10.7 µM (active)
same,Potency,[5],35.5 µM (active)
CCn1cc(C(=O)O)c(=O)c2cnc(N3CCNCC3)nc21,Potency,[1],inactive
same,Potency,[2],inactive
same,Potency,[3],inactive
CC(COc1ccccc1)NC(C)C(O)c1ccc(O)cc1 (stereo not drawn),Potency,[1],inactive
same,Potency,[2],0.617 µM (active)
COCCOC(=O)C1=C(C)NC(C)=C(C(=O)OC/C=C/c2ccccc2)C1c1cccc([N+](=O)[O-])c1 (stereo not drawn),Potency,[1],inactive
same,Potency,[4],11.2 µM (active)
same,Potency,[3],0.0617 µM (active)
same,Potency,Papain (Carica papaya),inactive
CC(C)C(=O)c1c(C(C)C)nn2ccccc12,Potency,[1],inactive
same,Potency,[4],inactive
same,Potency,[2],inactive
same,Potency,[3],inactive
same,Potency,Papain (Carica papaya),inactive
NC(=O)c1ncn([C@@H]2O[C@H](CO)[C@@H](O)[C@H]2O)n1,Potency,[1],inactive
same,Potency,[4],inactive
same,Potency,[2],inactive
same,Potency,Papain (Carica papaya),inactive
CCCCOc1cc(C(=O)OCCN(CC)CC)ccc1N,Potency,[1],inactive
same,Potency,[4],inactive
same,Potency,[3],inactive
CC1(C)[C@@H]2CC[C@@]1(C)C(=O)C2,Potency,[1],inactive
same,Potency,[2],inactive
same,Potency,[3],inactive
O=c1[nH]cnc2c1ncn2[C@@H]1O[C@H](CO)[C@@H](O)[C@H]1O,Potency,[1],inactive
same,Potency,[2],inactive
same,Potency,[3],inactive
N[C@H]1C(O)O[C@H](CO)[C@@H](O)[C@@H]1O (stereo partly drawn),Potency,[1],inactive
same,Potency,[2],inactive
same,Potency,[3],inactive
CC[C@H]1CN2CCc3cc(OC)c(OC)cc3[C@@H]2C[C@@H]1C[C@H]1NCCc2cc(OC)c(OC)cc21,Potency,[1],inactive
same,Potency,[2],inactive
same,Potency,[3],inactive
same,Potency,Papain (Carica papaya),inactive
C[C@]12CC[C@@H]3c4ccc(O)cc4CC[C@H]3[C@@H]1CCC2=O,Potency,[1],inactive
same,Potency,[4],inactive
same,Potency,Papain (Carica papaya),inactive
Nc1ccc(S(=O)(=O)Nc2nccs2)cc1,Potency,[1],inactive
same,Potency,[4],inactive
same,Potency,[2],inactive
same,Potency,[3],inactive
COc1ccc2cc1Oc1ccc(cc1)C[C@H]1c3c(cc4c(c3Oc3cc5c(cc3OC)CCN(C)[C@@H]5C2)OCO4)CCN1C,Potency,[1],inactive
same,Potency,[2],17.4 µM (active)
CN(C)CC[C@@H](c1ccc(Cl)cc1)c1ccccn1,Potency,[1],inactive
same,Potency,[4],inactive
same,Potency,[2],9.52 µM (active)
same,Potency,[3],inactive
same,Potency,Papain (Carica papaya),inactive
COc1ccc(S(=O)(=O)Nc2nnc(CC(C)C)s2)cc1,Potency,[1],inactive
same,Potency,[2],inactive
same,Potency,[3],21.9 µM (active)
C[C@]12C[C@H](O)[C@H]3[C@@H](CCC4=CC(=O)CC[C@@]43C)[C@@H]1CC[C@@H]2C(=O)CO,Potency,[1],inactive
same,Potency,[4],inactive
same,Potency,[2],inactive
same,Potency,Papain (Carica papaya),inactive
CN(C)CCOC(C)(c1ccccc1)c1ccccn1 (stereo not drawn),Potency,[1],inactive
same,Potency,[4],inactive
same,Potency,[3],inactive
same,Potency,Papain (Carica papaya),inactive
CC(=O)OCC(=O)[C@@]1(O)CC[C@H]2[C@@H]3CCC4=CC(=O)CC[C@]4(C)[C@H]3C(=O)C[C@@]21C,Potency,[1],inactive
same,Potency,[4],inactive
same,Potency,[2],3.89 µM (active)
same,Potency,Papain (Carica papaya),inactive
C[C@](N)(Cc1ccc(O)cc1)C(=O)O,Potency,[1],inactive
same,"% pathology change, negative = correction",[4],14.7% [at 4.63 µM]
same,"activity change, negative = inhibition",[2],8.94% [at 4.83 µM]
same,"activity change, negative = inhibition",[3],1.65% [at 4.83 µM]
same,Potency,Papain (Carica papaya),inactive
NC(=O)N/N=C/c1ccc([N+](=O)[O-])o1,Potency,[1],inactive
same,Potency,[2],13.4 µM (active)
same,Potency,[3],inactive
NC1CCN(c2cccc(Cl)n2)CC1,Potency,[1],inactive
same,Potency,[2],1.55 µM (active)
same,Potency,[3],inactive
O=c1[nH]c(=O)c2[nH]c(=O)[nH]c2[nH]1,"activity change, negative = inhibition",[1],-1.24% [at 7.35 µM]
same,"activity change, negative = inhibition",[2],4.14% [at 11.5 µM]
same,"activity change, negative = inhibition",[3],8.18% [at 11.5 µM]
CCN(CC)CCCC(C)Nc1c2ccc(Cl)cc2nc2ccc(OC)cc12 (stereo not drawn),Potency,[1],inactive
same,Potency,[2],0.0776 µM (active)
same,Potency,[3],inactive
same,Potency,Papain (Carica papaya),17.8 µM (active)
Nc1ncnc2c1ncn2[C@@H]1O[C@H](CO)[C@@H](O)[C@H]1O,Potency,[1],inactive
same,Potency,[4],inactive
same,Potency,Papain (Carica papaya),inactive
O=C1NC(=O)[C@@]2(CCOc3ccc(F)cc32)N1,Potency,[1],inactive
same,Potency,[4],inactive
same,Potency,[2],inactive
same,Potency,[3],inactive
same,Potency,Papain (Carica papaya),inactive
CCCCC(CC)COC(=O)c1ccccc1O (stereo not drawn),Potency,[1],inactive
same,Potency,[2],inactive
same,Potency,[3],inactive
Nc1nc2c(ncn2CCC(CO)CO)c(=O)[nH]1,Potency,[1],inactive
same,Potency,[2],inactive
same,Potency,[3],inactive
NS(=O)(=O)c1cc2c(cc1C(F)(F)F)NC(Cc1ccccc1)NS2(=O)=O (stereo not drawn),Potency,[1],inactive
same,Potency,[2],inactive
same,Potency,[3],inactive
Cc1ccc(C(C)C)cc2c(C)ccc1-2,Potency,[1],inactive
same,Potency,[2],inactive
same,Potency,[3],inactive
O=C(CCCN1CCN(c2ccccn2)CC1)c1ccc(F)cc1,Potency,[1],inactive
same,Potency,[4],inactive
same,Potency,[2],15.5 µM (active)
same,Potency,[3],12.3 µM (active)
Oc1cccc(O)c1,Potency,[1],inactive
same,Potency,[2],inactive
same,Potency,[3],inactive
Nc1ccc(S(=O)(=O)NC(=O)c2ccccc2)cc1,Potency,[1],inactive
same,Potency,[2],inactive
CCCn1cnc2c1c(=O)n(CCCCC(C)=O)c(=O)n2C,Potency,[1],inactive
same,Potency,[4],inactive
same,Potency,[2],inactive
same,Potency,[3],inactive
same,Potency,Papain (Carica papaya),inactive
CC1=C(CC(=O)O)c2cc(F)ccc2/C1=C\c1ccc(S(C)(=O)=O)cc1,Potency,[1],inactive
same,Potency,[4],inactive
same,Potency,[2],inactive
same,Potency,Papain (Carica papaya),inactive
CC(O)COc1ccccc1 (stereo not drawn),Potency,[1],inactive
same,Potency,[2],inactive
same,Potency,[3],inactive
CCCCN1CCCC[C@H]1C(=O)Nc1c(C)cccc1C,Potency,[1],inactive
same,Potency,[2],0.275 µM (active)
same,Potency,[3],inactive
